SMILES strings stand for the structures. This is part of a sample that, as a whole, favours compounds with a hit. Of some 83,000 tested, about 20% had one in any assay.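 Results are percent growth after 48 hours of single-concentration exposure. 100 means growth as in untreated cells, lower positive values show inhibition; negative values down to -100 show cell death.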 Unmarked numbers belong to inactive results. The calls were made as follows: active = growth percent below 10; inactive = the rest.

This experiment deals with MDA-MB-468 breast. Briefly: NCI-60 one-dose screen, 48 h (100 = growth as untreated, 0 = no growth, -100 = all killed). The conditions noted are these: 10 µM unless noted.
In the case of `COc1cccc2c1C=CC1(O2)Oc2cccc(OC)c2C=C1C` (centres undefined), the growth is 39.5%.
For `COc1ccc(/C(C)=C(\c2ccc(Cl)cc2)c2ccc(OCCN3CCCCC3)cc2)cc1F` the value was 15.7%; for `Brc1ccc(/C=C(/C2=NCCN2)n2ccc3ccccc32)cc1`, 50.8%; for `CN1[C@@H]2CC[C@H]1/C(=C\c1ccccc1)C1=C2[C@@H](c2ccccc2)C(C#N)=C(N)O1`, 50.3%.

The values above are taken from PubChem BioAssay (NCI).
